Data: PubChem BioAssay (NCATS)
Records with an inconclusive call do not appear. Where a structure was tested more than once in an assay, its records may differ in their call. Active and inactive are the calls of the source. Unless noted, the call rests on the fitted dose curve; in most records, active means well fitted curve in the direction sought with a large enough effect; inconclusive means small, poorly fitted or top-dose-only effect, or another doubt; inactive means no such curve, though single readings can be large; an effect the other way counts as inactive or inconclusive.

What was measured:
[1] = system: Zika virus NS2B-NS3 protease; experiment: Primary screen GU AMC qHTS for Zika virus inhibitors (AID 1347154);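 further: 0% = no-inhibitor control and -100% = no-enzyme control; nearly all actives have a fitted effect of over 70% in size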
Method in brief: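 Unlinked Zika NS2B hydrophilic domain–NS3 protease complex at 25 nM in 10 mM Tris-HCl pH 8.0, 0.01% Tween 20, with an AMC peptide substrate. Fluorescence change (340/450 nm) over 15 min at room temperature, normalized to controls, fitted to 4-parameter Hill.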

[2] = Counterscreen qHTS for small molecule stabilizers of the endoplasmic reticulum resident proteome: GLuc-NoTag assay (AID 1508627);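 further: SH-SY5Y cells given compound then 100 nM thapsigargin to empty ER calcium; series mostly up to about 76 µM; 0% = thapsigargin alone and -100% = DMSO vehicle control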
Method in brief: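 SH-SY5Y cells stably expressing constitutively secreted GLuc without SERCaMP tag, exposed to compound for 19 hr, then to 100 nM thapsigargin for 4 hr at 37C. Medium luciferase was read by coelenterazine luminescence without lysis.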

[3] = Confirmatory qHTS for small molecule stabilizers of the endoplasmic reticulum resident proteome: Secreted ER Calcium Modulated Protein (SERCaMP) assay (AID 1508628); further: nearly all actives have a fitted effect of over 40% in size; further: potency means the concentration at half of the fitted maximal effect
Method in brief: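 SH-SY5Y cells stably expressing GLuc-SERCaMP, treated 16 h with compound (primary 1.53, 7.67, 38.3 uM; confirmation 11 concentrations, up to 76.6 uM), then 100 nM thapsigargin for 4 h. Secreted Gaussia luciferase in medium read by coelenterazine luminescence.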

[4] = Cell Viability qHTS for small molecule stabilizers of the endoplasmic reticulum resident proteome (AID 1508629); conditions: cell viability counter-screen, 100 nM thapsigargin for final 4 h;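 further: human SH-SY5Y neuroblastoma cells carrying the GLuc-SERCaMP reporter; compound exposure about 46 h in total before the viability read; on the % scale 0 is the no-effect control and ±100 the full control effect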
[5] = target: Cytochrome P450 1A2 (Homo sapiens) (UniProt P05177); experiment: p450-cyp1a2 (AID 410; calls by dose curve; further: potency means the concentration at half of the fitted maximal effect)
Method in brief: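 20nM CYP1A2 with 100uM Luciferin-ME (at Km) in 100mM KPO4; compound preincubated 10 min, NADPH regeneration added, 60 min at room temperature. Luciferin quantified by luminescence after detection reagent; normalized to 57 uM furafylline.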

[6] = target: Glucocorticoid receptor (Homo sapiens) (UniProt P04150); experiment: GR-GFP Redistribution (AID 450;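 active means compounds whose dose series gives a full or clear partial fitted curve of increased nuclear translocation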; further: potency means the concentration at half of the fitted maximal effect); conditions: U2OS GR-GFP nuclear translocation, laser cytometry, 2 h
[7] = target: Glucocorticoid receptor (Homo sapiens) (UniProt P04150); experiment: GR-EFC Redistribution (AID 451; calls by dose curve; further: potency means the concentration at half of the fitted maximal effect); conditions: CHO-K1 GR-EFC translocation, beta-gal luminescence, 2 h
Method in brief: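 CHO-K1 cells expressing nuclear EA and GR-ED fragments of b-gal; compounds titrated up to 46 uM final, 2 h at 37 C. GR nuclear translocation read as complemented b-gal luminescence after 1 h RT detection.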

[8] = target: Mitogen-activated protein kinase 10 (Mus musculus) (UniProt Q61831); experiment: JNK3 AlphaScreen Assay (AID 530; active means well fitted curve in either direction with a large enough effect, not every such curve was filed as active;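 further: kinase came from lysate of stimulated human HepG2 cells; signal reports phosphorylation of biotinylated GST-cJun 1-79 at Ser73 with 10 µM ATP; series mostly up to about 57 µM; on the % scale 0 is the no-effect control and ±100 the full control effect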)
Method in brief: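 Pre-activated (IL-1β/TNFα) JNK3 in HepG2 lysates phosphorylates biotin-GST-cJun(1-79), 10 uM ATP; anti-phospho-cJun(Ser73) AlphaScreen read at room temperature, pH 7.6 Tris buffer. Compounds pre-incubated 15 min as titrations.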

[9] = target: DNA dC->dU-editing enzyme APOBEC-3G (Homo sapiens) (UniProt Q9HC16); experiment: qHTS for inhibitors of Vif-A3G interactions: Validation (AID 588379); further: 0% is about no effect
Method in brief: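 HeLa cells stably expressing Vif and A3G-eYFP, 700 cells/well, incubated overnight at 37 deg C, then exposed to compound overnight at 37 deg C. Inhibition of Vif-mediated degradation read as increased yellow fluorescence (Ex 488/Em 500-530) by laser-scanning cytometry.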

[10] = target: Calcium and integrin-binding protein 1 (Homo sapiens) (UniProt Q99828); experiment: Primary qHTS for Identification of Calcium Integrin Binding Protein 1 (CIB1) Competitor (AID 1508620);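 further: GST tagged CIB1 binding a fluorescein labelled alphaIIb integrin peptide tracer; top concentration of the series differs between compounds; on the % scale 0 is the no-effect control and ±100 the full control effect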
Method in brief: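 Fluorescence polarization competition: GST-tagged CIB1 (1 uM final) preincubated with compound 15 min at room temperature, then FITC-labelled alphaIIb peptide (100 nM final) added. After 15 min at room temperature, polarization read at Ex 480/Em 540.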

[11] = Primary qHTS for small molecule stabilizers of the endoplasmic reticulum resident proteome: Secreted ER Calcium Modulated Protein (SERCaMP) assay (AID 1508630); further: on the % scale 0 is the no-effect control and ±100 the full control effect
Method in brief: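 GLuc-SERCaMP-expressing SH-SY5Y cells, pretreated 16 h with compound, are challenged with thapsigargin to empty ER calcium stores; after 4 h, coelenterazine is added directly to the medium and luminescence is imaged.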

Sequence of Glucocorticoid receptor (Homo sapiens) (P04150 whole entry, looked up, the tested form may be a part): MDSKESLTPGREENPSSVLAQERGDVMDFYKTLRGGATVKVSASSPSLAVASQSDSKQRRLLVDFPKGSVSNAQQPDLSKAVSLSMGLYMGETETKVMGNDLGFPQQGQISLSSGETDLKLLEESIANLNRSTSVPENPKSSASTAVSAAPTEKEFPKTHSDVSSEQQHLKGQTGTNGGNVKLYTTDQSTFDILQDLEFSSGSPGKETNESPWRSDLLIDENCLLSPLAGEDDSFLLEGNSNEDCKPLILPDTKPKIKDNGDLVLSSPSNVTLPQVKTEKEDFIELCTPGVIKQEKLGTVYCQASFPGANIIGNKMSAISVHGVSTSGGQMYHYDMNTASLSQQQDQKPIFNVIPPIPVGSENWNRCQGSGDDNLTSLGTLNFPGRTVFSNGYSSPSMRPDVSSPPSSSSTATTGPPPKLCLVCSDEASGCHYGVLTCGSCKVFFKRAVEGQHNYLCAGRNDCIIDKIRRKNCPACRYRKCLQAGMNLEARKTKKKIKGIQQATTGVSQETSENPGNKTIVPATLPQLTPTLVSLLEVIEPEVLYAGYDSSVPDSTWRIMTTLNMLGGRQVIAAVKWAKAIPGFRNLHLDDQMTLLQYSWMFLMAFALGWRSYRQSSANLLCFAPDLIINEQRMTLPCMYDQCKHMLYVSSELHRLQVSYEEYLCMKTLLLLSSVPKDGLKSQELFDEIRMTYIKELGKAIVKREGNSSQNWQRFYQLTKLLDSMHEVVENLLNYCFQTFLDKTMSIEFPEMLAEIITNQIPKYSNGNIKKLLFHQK
Sequence of Calcium and integrin-binding protein 1 (Homo sapiens) (Q99828 whole entry, looked up): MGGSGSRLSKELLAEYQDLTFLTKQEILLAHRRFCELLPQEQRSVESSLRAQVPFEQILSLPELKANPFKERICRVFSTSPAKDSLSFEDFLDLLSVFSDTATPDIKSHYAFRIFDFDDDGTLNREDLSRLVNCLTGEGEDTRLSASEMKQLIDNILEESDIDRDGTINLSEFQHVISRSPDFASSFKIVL
Sequence of DNA dC->dU-editing enzyme APOBEC-3G (Homo sapiens) (Q9HC16 whole entry, looked up): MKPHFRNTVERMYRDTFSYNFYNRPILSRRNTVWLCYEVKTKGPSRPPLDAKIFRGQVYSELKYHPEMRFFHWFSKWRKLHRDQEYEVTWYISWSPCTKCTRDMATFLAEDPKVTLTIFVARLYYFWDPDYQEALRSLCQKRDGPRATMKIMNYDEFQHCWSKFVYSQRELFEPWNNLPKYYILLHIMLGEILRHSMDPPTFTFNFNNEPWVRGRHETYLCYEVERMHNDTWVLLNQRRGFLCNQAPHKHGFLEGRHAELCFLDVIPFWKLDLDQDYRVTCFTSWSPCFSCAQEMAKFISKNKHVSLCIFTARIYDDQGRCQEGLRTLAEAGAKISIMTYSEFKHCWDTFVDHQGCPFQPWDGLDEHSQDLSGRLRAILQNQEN
Sequence of Cytochrome P450 1A2 (Homo sapiens) (P05177 whole entry, looked up): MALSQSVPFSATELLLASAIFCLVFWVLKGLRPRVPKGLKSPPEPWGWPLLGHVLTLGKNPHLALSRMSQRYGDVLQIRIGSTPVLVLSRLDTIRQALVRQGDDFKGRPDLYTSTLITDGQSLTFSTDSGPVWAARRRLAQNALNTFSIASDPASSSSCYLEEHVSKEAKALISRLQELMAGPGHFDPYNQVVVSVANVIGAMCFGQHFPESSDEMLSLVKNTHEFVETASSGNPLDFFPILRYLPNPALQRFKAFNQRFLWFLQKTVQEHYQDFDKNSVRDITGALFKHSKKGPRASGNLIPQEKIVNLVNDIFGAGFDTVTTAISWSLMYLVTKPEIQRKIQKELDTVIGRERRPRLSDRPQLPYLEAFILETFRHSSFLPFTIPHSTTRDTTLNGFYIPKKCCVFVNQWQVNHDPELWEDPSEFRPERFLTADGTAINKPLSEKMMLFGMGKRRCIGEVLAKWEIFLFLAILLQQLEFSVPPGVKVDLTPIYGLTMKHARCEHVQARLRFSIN

O=C(O)C1NCCN(C(=O)c2ccc3c(ccc4ccccc43)c2)C1C(=O)O (stereo unspecified)
inactive: Potency [1] | Potency [2] | Potency [3] | max response [4] 28.7%

N#Cc1cc2c(OCC(O)CN3CCN(C(c4ccccc4)c4ccccc4)CC3)cccc2[nH]1 (stereo unspecified)
inactive: Potency [1] | Potency [2] | max response [4] 3.24%
3.98 µM (active) and inactive: Potency [3]

COC(=O)c1ccccc1NC(=O)c1ccc(F)cc1
inactive: Potency [6] > 46 µM | Potency [7] > 46 µM | Potency [8] | Potency [9] | Potency [1] | outcome [10] | Potency [11]
active: Potency [5] 0.2 µM
